In the library only some 1.7% were active in any assay of this set; here they are far more common.
Akt phos inh: blocks phosphorylation of Akt. activity change, % for hits at 50 µM. actives 0.32% (n = 360,000). AID 651550. Neuro2A IGF-stimulated pAkt S473 HTRF, 20 min; stronger effect = lower value; in the data active means activity change below about -80%; inconclusive means mostly about -51% to -80%
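Neuro2A cells (4,500/well, DMEM with 0.5% FBS) were treated with compound at a single 50 µM final concentration, stimulated with 6 nM IGF for 20 min at 37 °C, and lysed. Phospho-Akt Ser473 was read by HTRF as 665/615 ratio ×10^4.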
hERG WT inh: blocks the wildtype human KCNH2 potassium channel; AID 720551; actives 0.37% (n = 340,000); activity change, % at 1.84 µM; U2OS, BacMam KCNH2, thallium flux FluxOr; stronger effect = lower value; Q12809;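 active means maximum activity change below -70%; inconclusive means maximum activity change between -70% and -50%; inactive means maximum activity change above -50%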
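U2OS cells transduced with wild-type KCNH2 virus are loaded with FluxOr dye for 45 min, and thallium flux is measured in kinetic reads before and after stimulation buffer. Rate constants are normalized to DMSO controls.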
KCNH2 3.1 block: inhibitors of human KCNH2 3.1 potassium channel isoform | actives 0.95% (n = 340,000) | activity change, % (tested at about 1.8 µM) | U2OS KCNH2 3.1, thallium flux FluxOr; stronger effect = lower value;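 active means maximum activity change below -70%; inconclusive means maximum activity change from -70% to -50%; inactive means maximum activity change above -50%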;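 further: thallium influx rate constant from kinetic fluorescence after stimulation buffer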
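Virally transduced U2OS (3.1 isoform, 4 h infection in dark at RT) → overnight 37 C → FluxOr + Red40 in HBSS/HEPES, 45 min → stimulation buffer, 2 min kinetic read → rate constant vs DMSO controls.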
RXFP1 ag: activates the human relaxin receptor RXFP1 | HEK293T-RXFP1 cAMP TR-FRET, 30 min; response scale: percent of porcine relaxin response, buffer zero | actives 0.3% (n = 370,000) | Potency, µM (highest dose often 57.5 µM), for inactives: at the top dose activation, most hits filed as activators; active means well fitted activation curve with a large enough effect; inconclusive means small, poorly fitted or top-dose-only effect; further: potency means the concentration at half of the fitted maximal effect; nearly all actives have a fitted effect of over 60% in size
Target sequence (Q9HBX9 whole entry, looked up): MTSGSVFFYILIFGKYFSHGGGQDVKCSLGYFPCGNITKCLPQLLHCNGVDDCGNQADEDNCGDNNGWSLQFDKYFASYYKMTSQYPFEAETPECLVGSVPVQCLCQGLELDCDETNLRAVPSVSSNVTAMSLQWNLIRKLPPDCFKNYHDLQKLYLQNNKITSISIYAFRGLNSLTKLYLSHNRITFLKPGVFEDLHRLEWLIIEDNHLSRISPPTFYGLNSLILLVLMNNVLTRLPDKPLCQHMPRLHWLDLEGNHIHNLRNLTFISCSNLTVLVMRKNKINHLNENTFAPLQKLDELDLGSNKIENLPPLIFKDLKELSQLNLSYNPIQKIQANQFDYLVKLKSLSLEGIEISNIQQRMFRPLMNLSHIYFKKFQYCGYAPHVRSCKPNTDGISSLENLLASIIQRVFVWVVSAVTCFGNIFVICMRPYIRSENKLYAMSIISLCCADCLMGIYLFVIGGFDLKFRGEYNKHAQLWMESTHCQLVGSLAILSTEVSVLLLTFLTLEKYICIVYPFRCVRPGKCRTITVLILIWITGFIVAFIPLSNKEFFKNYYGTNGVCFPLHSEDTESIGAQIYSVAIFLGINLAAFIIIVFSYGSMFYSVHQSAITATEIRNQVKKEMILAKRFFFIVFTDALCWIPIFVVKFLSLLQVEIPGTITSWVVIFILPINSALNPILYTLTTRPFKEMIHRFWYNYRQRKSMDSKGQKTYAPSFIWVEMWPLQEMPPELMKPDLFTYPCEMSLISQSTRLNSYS
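Agonist response is measured as cAMP accumulation in an RXFP1-transfected HEK293T line under PDE4 inhibition. Values are scaled between buffer-only and 29 nM porcine relaxin, and EC50s come from standard Hill equation fits.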
RXFP1 antagonist: blocks the human relaxin receptor RXFP1 | Q9HBX9 | HEK293-RXFP1, relaxin-stimulated cAMP HTRF, 30 min; stronger effect = lower value | activity change, negative = inhibition, % at 57.5 µM | actives 0.59% (n = 350,000) | AID 1259400;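 active means activity change of -60% or lower, but not beyond a set lower limit; inconclusive means change between -60% and -40%, or beyond the set limit; inactive means change above -40%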
* marks the source's active call; other numbers are inactive results; i = inactive; ? = inconclusive; nt = no result shown. On the % scale 0 is the no-effect control and ±100 the full control effect.

SMILES	Akt phos inh	hERG WT inh	KCNH2 3.1 block	RXFP1 ag	RXFP1 antagonist
CCCCOc1ccc(/C=N/NC(=O)c2nnn(-c3nonc3N)c2CN2CCCCCC2)cc1	i	-1	-81*	nt	nt
CC(C)OC(=O)CNc1n[nH]c(=S)[nH]c1=O	i	-3	-27	5µM*	-39
CCOC(=O)N1CCc2c(sc3nc[nH]c(=O)c23)C1	i	-8	-9	?	4
COc1ccc(S(=O)(=O)N2CCN(CC(=O)Nc3cc(Cl)ccc3Cl)CC2)cc1	i	1	-85*	-1%	-7
COc1ccc(CCN2CCCC(CN(C)Cc3cc(OC)ccc3OC)C2)cc1 (stereo not drawn)	i	70	-40	-3%	-6
CCOC(=O)C1(Cc2ccccc2C(F)(F)F)CCN(CCCn2cccn2)CC1	i	31	-5	3%	-4
COc1ccccc1CNC(=O)c1cn(C)c2ccc(S(=O)(=O)N(C)C3CCCCC3)cc2c1=O	nt	nt	nt	5%	-16
O=C(c1ccc2c(c1)OCCO2)C1CCN(C(=O)c2ccc(F)cc2)CC1	i	-159*	5	-1%	-3
Cc1ccc(N2C(=O)c3cccc4c([N+](=O)[O-])ccc(c34)C2=O)c2cccnc12	i	-28	-98*	-2%	-3
COc1ccc(NC(=O)CN2CCN(CC(=O)Nc3ccc(F)cc3)CC2)cc1Cl	i	2	-91*	1%	-3
CCOc1ccc(C(=O)NCCN(C)C)cc1	i	26	10	1%	-2
Oc1cccc(C(=S)N2CCCCC2)c1	i	-4	-146*	0%	2
Cc1ccc(-c2nc3ccc(C(=O)O)cc3nc2-c2ccc(C)cc2)cc1	-123%*	3	-10	5%	6
COc1cccc(Cn2c(-c3nonc3NC(C)=O)nc3ccccc32)c1	nt	nt	nt	3%	?
Cc1cc(C)cc(OCCCC(=O)O)c1	-106%*	-1	-6	0%	-4
CC(=O)Nc1ccc(OC(=O)c2cccs2)cc1	i	-7	-93*	2%	-4
N#Cc1ccc(OCC(O)CN2CCN(c3ncc(C(F)(F)F)cc3Cl)CC2)cc1 (stereo not drawn)	i	?	-101*	-2%	-7
O=C(Nc1cccc(-c2cccc(Cl)c2)c1)C1CCN(CC2CCOC2)CC1 (stereo not drawn)	i	-20	?	3%	-5
CCCCn1c(=N)n(CC(O)COc2ccccc2)c2ccccc21 (stereo not drawn)	i	8	-23	4%	-7
CCN(CC)c1ccc2nc3c4ccccc4c(=O)cc-3oc2c1	i	-3	-6	5%	2
CSc1ccccc1C(=O)C1CCCN(C(=O)c2cc(C(C)C)no2)C1 (stereo not drawn)	i	1	4	1%	-6
COc1cccc(NC(=O)c2cc3c(=O)n4ccccc4nc3n(CC(C)C)c2=N)c1	i	-74*	-93*	-1%	nt
Cc1cccc(OCCCc2c(C)n[nH]c2C)c1	nt	-3	-75*	1%	13
c1ccc(CSc2nc3ncncc3[nH]2)cc1	i	33	1	0%	15
COc1ccc(NC(=O)/C(Cl)=C(/Cl)S(=O)Cc2ccccc2)cn1 (stereo not drawn)	i	18	-50	-3%	-72*
SMILES	Akt phos inh	hERG WT inh	KCNH2 3.1 block	RXFP1 ag	RXFP1 antagonist
O=C(CCc1c[nH]c2ccccc12)OCC(=O)c1ccccc1	i	-12	-5	nt	-5
CCOc1ccc(CCNc2ncnc3onc(-c4ccc(F)cc4)c23)cc1OCC	nt	nt	nt	1%	-25
O=C(NCc1ccc(Cl)cc1)C1CCN(S(=O)(=O)c2ccc(N3CCCC3=O)cc2)CC1	i	-1	2	4%	-66*
O=C(OCc1ccc([N+](=O)[O-])cc1)c1cc(S(=O)(=O)N2CCCCC2)ccc1N1CCOCC1	i	-93*	-80*	1%	-6
COc1ccc(C(=O)Nc2c(O)ccc3ccccc23)cc1	i	2	-2	nt	-19
O=C(NC(=S)Nc1ccc(C(=O)N2CCOCC2)cc1)c1ccc([N+](=O)[O-])cc1	i	-33	8	1%	6
O=C(Nc1c(C(=O)Nc2cccc(F)c2)oc2ccccc12)c1ccc2c(c1)OCO2	-112%*	0	-14	?	6
COc1ccc(C(CCNCc2ccc(OC(C)C)cc2)c2ccccc2OC)cc1 (stereo not drawn)	i	-88*	-90*	3%	?
COc1cccc(C(=O)Nc2ccc(NC(=O)c3ccco3)c(Cl)c2)c1	i	-4	5	-3%	6
Cc1cc(/C=C(/C#N)c2nc3ccccc3[nH]2)c(C)n1-c1cccc([N+](=O)[O-])c1	i	-116*	-134*	0%	-1
O=C1c2cccc3c([N+](=O)[O-])ccc(c23)C(=O)N1Cc1cccnc1	i	-26	-38	9%	-77*
Cc1cccc(C)c1Nc1c(-c2ccccc2F)nc2cccc(C)n12	nt	nt	nt	5%	-100*
Cc1cc(SCC(=O)c2ccccc2)n2nc(C)nc2n1	i	-10	5	1%	nt
CCCCN(CC)C(=O)c1n[nH]c(=O)c2ccccc12	i	-1	-10	-2%	-3
CCCCCCCn1c(=N)n(CC(O)c2ccco2)c2ccccc21 (stereo not drawn)	i	-38	-106*	-1%	-26
Cc1c(C(=O)Nc2ccncc2)oc2ccccc12	i	-11	-6	1%	3
COc1ccc(-c2nc(CN3CCN(C(=O)c4ccco4)CC3)c(C)o2)cc1OC	i	-1	-2	2%	1
CC(c1ccccc1)C1CC(=O)N(c2ccc(C(=O)O)cc2)C1=O (stereo not drawn)	-81%*	23	11	0%	-13
O=C(NC1CCCCC1)c1cccc2c1C(=O)c1ccc(-c3ccc(OC(F)(F)F)cc3)cc1S2(=O)=O	i	-9	-129*	nt	nt
Cc1cccc(C)c1NC(=O)c1ccc(-c2ccc(Cl)cc2Cl)o1	-115%*	9	-8	-1%	-17
CCN(C(=O)c1cnc(NC(C)C)cc1C(F)(F)F)c1ccc(Cl)cc1	i	1	6	2%	-8
Nc1ncnc(Nc2ccc(S(N)(=O)=O)cc2)n1	i	5	4	2%	3
O=C(Nc1cccc(NC(=O)c2cncc(Br)c2)c1)c1cncc(Br)c1	i	-4	-9	2%	-15
CNC(=O)c1c(NC(=O)c2ccco2)sc(C)c1C	i	1	7	-1%	-88*
